The whole screen tested about 1,000 compounds, of which about 550 (55%) were called active. The set was probably picked from earlier hits. The list is a sample of the results. Values without a mark were called inactive. No stated cut-off is given here; in the data, active means inhibition above about 50%; inactive means the rest.

A short description of this assay: NALP3 inhibitors in yeast, repeat test, confirmation, luminescence, single concentration, retest (AID 488794). Particulars: yeast expressing human NALP3, luminescence read-out; at 10 µM; stronger effect = higher value.
Turning to `CCCCCCCCCCCCn1ccc(=N)cc1`, the inhibition (usually the change of the read-out against control, counted positive when it falls) is 82.8% (active).
Take `Cc1cc2ccccn2c1C(C[N+](=O)[O-])c1c(F)cccc1Cl` (centres undefined): the inhibition was 23.2%.
Under `Cc1ccc(-c2nc3ccccc3c(=O)n2-c2ccc(Br)cn2)cc1` stands 45.7%; under `O=C1/C(=C\c2ccc3c(c2)OCO3)N2CCC1CC2`, 35%.
